Where “and” joins values, the source holds several entries; their conditions need not be identical. Identical values can stand only once. Results filed as inconclusive are left out. Calls of active or inactive are those of the source. Unless noted, calls follow the shape of the dose curve; as a rule, active = well fitted curve in the direction sought with a large enough effect; inconclusive = small, poorly fitted or top-dose-only effect, or another doubt; inactive = no such curve, though single readings can be large; an effect the other way counts as inactive or inconclusive.
Experiments:
[1] = biological target: Glucocorticoid receptor (Homo sapiens) (UniProt P04150); experiment: GR-GFP Redistribution (AID 450;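 active = compounds whose dose series gives a full or clear partial fitted curve of increased nuclear translocation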; also: potency is read from the fitted curve at half-maximal effect); conditions: U2OS GR-GFP nuclear translocation, laser cytometry, 2 h
[2] = biological target: Glucocorticoid receptor (Homo sapiens) (UniProt P04150); experiment: GR-EFC Redistribution (AID 451; calls by dose curve; also: potency is read from the fitted curve at half-maximal effect); conditions: CHO-K1 GR-EFC translocation, beta-gal luminescence, 2 h
Method in brief: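 CHO-K1 cells stably expressing nuclear-localized β-gal enzyme acceptor and GR fused C-terminally to the enzyme donor fragment; ligand-driven nuclear translocation restores β-gal by complementation. Compounds titrated up to 46 uM final, 2 h at 37 °C; luminescence read.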

[3] = Cell Viability - N2a (AID 540); conditions: N2a mouse neuroblastoma cell viability; series mostly up to 92.2 µM; also: nearly all actives have a fitted effect of over 45% in size
Method in brief: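 First, 1500 N2a cells per well incubate 5 hr at 37 °C; next, compounds are added and incubated 40 hr at 37 °C; finally CellTiter-Glo is added and luminescence read after 20 min, with AC50 derived by Hill modeling.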

[4] = Cell Viability - NIH 3T3 (AID 541); conditions: NIH 3T3 cell viability, qHTS; series mostly up to 92.2 µM; also: nearly all actives have a fitted effect of over 25% in size
Method in brief: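 AC50 values reflect concentration-dependent loss of intracellular ATP in NIH 3T3 cells after 40 hr treatment in complete culture medium, quantified by luciferase-based luminescence.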

[5] = Cell Viability - HUV-EC-C (AID 542); conditions: HUV-EC-C endothelial cell viability, qHTS; series mostly up to 92.2 µM; also: nearly all actives have a fitted effect of over 35% in size
Method in brief: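 Decrease in cellular ATP, quantified by luciferase luminescence, reflects toxicity in normal human vascular endothelial HUV-EC-C cells given compound for 40 hr in complete culture medium. Values are AC50s from concentration-response curves.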

[6] = Cell Viability - H-4-II-E (AID 543); conditions: H-4-II-E rat hepatoma viability; series mostly up to 92.2 µM; also: nearly all actives have a fitted effect of over 35% in size
Method in brief: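 Here, cytotoxicity is measured in the rat hepatoma line H-4-II-E as loss of intracellular ATP after 40 hr compound treatment, detected by luciferase luminescence.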

[7] = Cell Viability - SH-SY5Y (AID 544); conditions: SH-SY5Y neuroblastoma cell viability; series mostly up to 92.2 µM; also: nearly all actives have a fitted effect of over 55% in size
Method in brief: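 Cytotoxicity is scored as a concentration-dependent fall in intracellular ATP in human SH-SY5Y cells treated 40 hr in complete culture medium. Potency is expressed as AC50 from a Hill equation fit.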

[8] = Cell Viability - Renal Proximal Tubule (AID 545); conditions: renal proximal tubule cells viability, primary cells of rat origin; series mostly up to 91.7 µM; also: nearly all actives have a fitted effect of over 40% in size
Method in brief: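 Rat renal proximal tubule primary cells, 1000/well, exposed to compounds for 40 hr at 37 °C in complete medium; cellular ATP read by CellTiter-Glo luminescence. AC50 from concentration-response fitted with standard Hill equation.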

[9] = Cell Viability - Mesenchymal (AID 546); conditions: mesenchymal cells viability, qHTS; series mostly up to 91.7 µM;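 also: cells exposed to compound for 40 hours before reading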
Method in brief: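 Normal human renal glomerulus-derived kidney mesenchymal cells, 1000 per well in complete medium, were treated with compounds for 40 hr at 37 °C. Viability was read as intracellular ATP by CellTiter-Glo luminescence; AC50 values came from Hill-equation fits of qHTS concentration-response data.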

Measured: Potency

Chain of Glucocorticoid receptor (Homo sapiens) (P04150 whole entry, looked up, the tested form may be a part): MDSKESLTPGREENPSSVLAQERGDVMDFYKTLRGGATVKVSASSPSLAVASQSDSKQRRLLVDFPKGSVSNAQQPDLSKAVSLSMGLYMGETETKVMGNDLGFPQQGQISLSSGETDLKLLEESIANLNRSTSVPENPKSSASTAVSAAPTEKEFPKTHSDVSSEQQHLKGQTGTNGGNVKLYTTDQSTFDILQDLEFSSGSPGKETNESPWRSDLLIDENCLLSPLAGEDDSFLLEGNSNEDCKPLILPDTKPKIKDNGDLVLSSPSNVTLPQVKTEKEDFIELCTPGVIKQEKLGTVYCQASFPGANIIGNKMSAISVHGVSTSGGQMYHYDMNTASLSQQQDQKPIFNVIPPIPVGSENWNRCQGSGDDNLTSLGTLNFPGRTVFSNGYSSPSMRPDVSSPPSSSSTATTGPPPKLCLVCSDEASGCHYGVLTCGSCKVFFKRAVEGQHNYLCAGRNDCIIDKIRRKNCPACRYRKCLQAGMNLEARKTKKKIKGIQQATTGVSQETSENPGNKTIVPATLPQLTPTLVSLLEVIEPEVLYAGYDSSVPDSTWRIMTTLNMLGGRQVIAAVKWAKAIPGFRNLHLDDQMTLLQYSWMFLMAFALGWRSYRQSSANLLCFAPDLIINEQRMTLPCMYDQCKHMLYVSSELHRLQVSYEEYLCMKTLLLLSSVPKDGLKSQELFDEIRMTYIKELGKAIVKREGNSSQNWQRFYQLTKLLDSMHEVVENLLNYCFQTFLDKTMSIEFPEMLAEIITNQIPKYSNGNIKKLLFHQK

CC(C)C[C@H](NC(=O)[C@@H]1O[C@H]1C(=O)O)C(=O)NCCCCN=C(N)N
inactive: [1] > 46 µM and > 20.6 µM | [2] > 46 µM

C[C@]1(C2CCCC2)Cc2cc(OCC(=O)O)c(Cl)c(Cl)c2C1=O
inactive: [1] > 46 µM | [2] > 46 µM

COc1ccc(CCC(=O)c2c(O)cc(O[C@@H]3O[C@H](CO)[C@@H](O)[C@H](O)[C@H]3O[C@@H]3O[C@@H](C)[C@H](O)[C@@H](O)[C@H]3O)cc2O)cc1O
not listed: [1] | [2]
inactive: all other assays above

C=C1C[C@]23C[C@@]1(O)CC[C@H]2[C@@]12C=C[C@H](O)[C@@](C)(C(=O)O1)[C@H]2[C@@H]3C(=O)O
not listed: [1] | [2]
inactive: all other assays above

Source: PubChem BioAssay (NCATS)
